In the library only some 2.9% were active in any assay of this set; here they are far more common.
S1P4 antag: human S1P4 receptor antagonism; O95977; 0.26% of 220,000 active; inhibition, % at 4.98 µM; S1P4-expressing cells, antagonist mode, reporter read-out; in the data active = inhibition above about 29%;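 note: 0% = wells stimulated with agonist and 100% = vehicle wells without agonist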
HSF1 activator: increases HSF-1 driven luciferase reporter signal; NIH3T3-HGL HSF-1 luciferase reporter, MG132, 8 h; 100% = twice DMSO control signal; activation, % at 9 µM; 1.7% of 300,000 active; AID 504408;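 active = mean replicate activation of at least 50% with a set share of replicates each reaching 50%; inconclusive = only one of those two conditions met; inactive = mean below 50% and too few replicates reaching it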;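 note: 0% = median of the neutral control wells and 100% = twice that signal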
S1P3 antag-1: S1P3 (human) receptor antagonism. Q99500. CHO S1P3 NFAT-BLA reporter, FRET fluorescence, antagonist mode. inhibition, % at 4.98 µM. 0.27% of 170,000 active;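 active = inhibition above the plate cutoff, the mean inhibition of test wells on that plate plus 3 SD, cut at about 28% in these data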;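 note: cells challenged with S1P at its EC80 of 0.8 µM; blue over green emission ratio from cleaved BLA substrate after 4 h stimulation; 0% = S1P-stimulated wells and 100% = unstimulated DMSO-only wells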
Target sequence (Q99500 whole entry, looked up): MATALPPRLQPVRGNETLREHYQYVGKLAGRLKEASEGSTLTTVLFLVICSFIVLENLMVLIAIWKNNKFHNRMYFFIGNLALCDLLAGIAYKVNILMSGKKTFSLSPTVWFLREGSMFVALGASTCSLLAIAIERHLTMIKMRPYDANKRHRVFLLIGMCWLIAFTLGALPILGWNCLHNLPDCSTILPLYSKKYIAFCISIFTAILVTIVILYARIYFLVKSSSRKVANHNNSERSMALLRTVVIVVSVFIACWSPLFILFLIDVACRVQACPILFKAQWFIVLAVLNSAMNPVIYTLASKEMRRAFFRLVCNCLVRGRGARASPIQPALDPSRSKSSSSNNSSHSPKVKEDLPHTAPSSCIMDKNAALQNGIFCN
HSF1 inh: HSF1 inhibition | 0.77% of 300,000 active | activity change, negative = inhibition, % at 7.5 µM (by protocol) | NIH3T3-HGL HSE-luciferase, MG132-induced, luminescence 8 h; active compounds read low;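 active = more than half of replicate wells show activity change below -50%, luminescence cut by over half; inconclusive = some wells, but at most half, below -50%; inactive = no replicate well below -50%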;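 note: luciferase reports HSF-1 transcriptional activity via heat shock element; 0% = median of DMSO wells and -100% = zero luminescence signal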
S1P4 ag: activates the human S1P4 receptor | O95977 | S1P4-expressing cell line, agonist reporter assay | activation, % at 4.98 µM | 0.35% of 220,000 active; in the data active = activation above about 11%;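 note: 0% = DMSO vehicle and 100% = reference agonist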
Hsp70 activator: Hsp70 transcriptional activation, primary screen | HeLa Hsp70 promoter luciferase reporter, luminescence; scaled: vehicle 0, proteasome-inhibitor control 100% | activation, % at 10 µM | 0.04% of 200,000 active | AID 1203;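 active = activation above the mean across all tested compounds plus 3 SD, cutoff set per campaign, cut at about 5.5% in these data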;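 note: 100% = MG132 at 30 µM as the positive control and 0% = DMSO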
S1P3 antag-2: human S1P3 receptor antagonism, confirmation. shares compounds with S1P3 antag-1. CHO S1P3 NFAT-BLA reporter, FRET, antagonist mode. inhibition, % at 4.98 µM. 30% of 240 active. AID 1429;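 active = inhibition above the hit threshold that was computed for the earlier primary screen, cut at about 30% in these data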;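 note: 0% = S1P-stimulated wells and 100% = unstimulated DMSO-only wells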
The depositor's hits bear a star; u = inconclusive; x = no result shown.

SMILES	S1P4 antag	HSF1 activator	S1P3 antag-1	HSF1 inh	S1P4 ag	Hsp70 activator	S1P3 antag-2
Cc1noc(NS(=O)(=O)c2ccc(N3Cc4ccccc4C3=O)cc2)c1C	6.4	-88.9	x	-85.0*	1.2	-0.2	x
Cn1c(N)c(C(=O)Nc2ccc(-c3ccccc3)cc2)sc1=S	3.0	-62.5	-15.9	-52.4*	1.0	x	x
CCn1c(=O)c2cc(C(=O)N3CCCC3)sc2c2ccccc21	-4.1	3.4	57.3*	-4.2	-1.4	-0.3	x
Cc1ccc(NC2=NCC(=O)N2Cc2ccc3c(c2)OCO3)cc1	-17.7	34.7	0.5	10.6	-0.1	-0.2	x
CC1CN(c2ccc(S(=O)(=O)N3CCCC3)cn2)CC(C)O1 (stereo unspecified)	2.6	-10.1	-5.8	-5.1	-0.5	x	x
Cc1ccccc1NC(=S)N(Cc1ccccc1)Cc1cccs1	-9.2	29.0	-6.5	19.7	-0.9	-0.4	x
O=C(CCCN1C(=O)S/C(=C\C=C\c2ccccc2)C1=O)Nc1ccc(C(=O)O)cc1	x	28.3	x	10.3	x	x	x
O=C(NCC1CCCC(CNC(=O)Nc2ccc(Cl)cn2)C1)Nc1ccc(Cl)cn1 (stereo unspecified)	x	55.7*	x	28.6	x	x	x
CC(C)(C)c1ccc(CNc2ccc([N+](=O)[O-])cn2)cc1	-12.0	17.3	30.0*	10.4	-2.4	-0.2	14.7
Cc1cc(OC(=O)c2cccc(Cl)c2)c([N+](=O)[O-])c(=O)[nH]1	x	-7.4	x	-15.0	x	x	x
COc1ccccc1C(=O)OCC(=O)NC(=O)NCc1ccccc1	-6.7	2.7	-20.2	2.9	1.2	0.1	x
CN(C)/C=C/C(=C\C(=O)C(F)(F)F)Nc1ccc(C(F)(F)F)cc1	-12.9	-18.4	45.3*	-20.3	1.0	-0.1	-5.6
Cc1ccc(NC(=O)Nn2cnnc2)cc1Cl	x	3.4	x	6.0	x	x	x
Cc1ccnc2ccc(SC(F)(F)F)cc12	6.2	8.3	1.9	-10.1	-1.4	-0.1	x
Cc1ccc(CSc2nnc(C(F)(F)F)n2Cc2ccc(F)cc2)cc1	4.6	31.7	x	19.5	3.5	-0.1	x
Cc1cccnc1NC(=O)c1ccc(COc2ccccc2)o1	x	13.2	x	2.1	x	x	x
Cc1csc(NC(=O)CSc2nnc(CCNC(=O)c3cccs3)n2C)n1	6.9	2.7	x	-7.0	1.1	-0.3	x
CCN(CC)CCCNC(=O)c1ccc2c(SCC(=O)O)c3c(nc2c1)CCC3	0.8	x	-9.4	x	1.9	-0.2	x
Cn1nc(-c2ccccn2)nc2c(=O)n(C)c(=O)nc1-2	104.0*	-94.3	81.1*	-94.3*	0.5	x	89.9*
C1=C(CCNc2ncnc3c2[nH]c2ccccc23)CCCC1	-14.3	x	40.9*	x	3.5	-0.2	27.9
N#Cc1c(NC(=O)/C=C/c2ccco2)sc2c1CCCC2	2.3	10.7	29.3*	16.5	1.9	1.8	28.7*
O=C1c2cccc3c([N+](=O)[O-])ccc(c23)C(=O)N1c1ccc(Cl)cn1	22.9	38.2	x	47.0	4.9	-0.2	x
CCOC(=O)c1cnn(-c2ccccc2)c1N	-2.6	7.0	x	1.7	-2.1	-0.3	x
Cc1sc(NC(=O)c2ccco2)c(CN2CCN(c3ccccn3)CC2)c1C	-11.1	40.1	64.5*	27.0	1.6	0.1	x
c1ccc(CCNc2ncnc3ccccc23)cc1	-19.8	11.0	44.4*	2.3	4.5	-0.1	33.2*
SMILES	S1P4 antag	HSF1 activator	S1P3 antag-1	HSF1 inh	S1P4 ag	Hsp70 activator	S1P3 antag-2
Cc1ccc(NC(=O)CN2C(=O)NC(C)(CCc3ccccc3)C2=O)cc1 (stereo unspecified)	-10.8	-4.8	8.9	3.6	0.2	-0.2	x
O=C(O)c1ccc(-c2ccc(/C=N/Nc3ccc([N+](=O)[O-])cc3)o2)cc1	6.4	-13.3	29.4*	-3.8	3.0	x	-0.8
O=[N+]([O-])c1ccc(/C=N/NC(=S)Nc2ccccc2C(F)(F)F)o1	-1.6	7.3	3.7	4.8	1.3	-0.1	x
CCN1C(=O)S/C(=C/c2ccc(Sc3nc4ccccc4[nH]3)o2)C1=O	-11.0	58.0*	-7.0	29.0	1.9	-0.5	x
CCOC(=O)C1=C(C)NC2=C(C(=O)CC(c3ccc(OC)c(OC)c3)C2)C1c1ccc(C)o1 (stereo unspecified)	-8.2	x	3.3	x	-3.1	0.1	x
COc1ccc(C(=O)NC(Nc2ccc(C)cc2)C(Cl)(Cl)Cl)cc1 (stereo unspecified)	-19.7	4.0	43.5*	-2.5	-1.2	-0.4	58.3*
O=C(Nc1ccc2c(c1)ncn2-c1ccccc1)c1ccco1	4.4	35.0	28.2	36.5	1.7	0.3	x
O=C(CSc1nc2cc(Cl)ccc2c(=O)n1Cc1ccco1)Nc1ccc(S(=O)(=O)N2CCOCC2)cc1	5.8	78.9*	-1.6	40.8	-0.9	-0.4	x
Cc1cccc(C2(c3cccc(C)c3)CC2C(=O)Nc2ccc([N+](=O)[O-])cc2O)c1 (stereo unspecified)	-0.6	18.2	75.7*	4.5	0.7	-0.2	72.7*
O=C(N/N=C/c1ccc(-c2ccc([N+](=O)[O-])cc2)o1)[C@H]1C[C@@H]1c1ccccc1	0.1	-12.4	44.9*	12.8	0.4	x	63.2*
C=CCn1c(O)c(C=Nc2ccc(CN3CCCCC3)cc2)c(=O)[nH]c1=S	-17.6	20.8	42.3*	0.8	0.2	x	-6.4
Cc1cc(C(=O)COC(=O)c2n[nH]c3ccccc23)c(C)n1CC1CCCO1 (stereo unspecified)	-8.5	-83.5	x	-80.5*	1.2	-0.4	x
O=C(NCc1ccncc1)Nc1ccc2c(c1)OCO2	7.3	39.2	-6.4	0.6	0.8	0.1	x
Cc1nn(C)c(C)c1CN(Cc1nc(CCC(C)C)no1)C(C)C	-3.5	-12.0	31.6*	-5.2	-1.5	-0.2	12.7
CCO[C@@H]1OC(C(=O)N2CCN(C)CC2)=C[C@H](c2coc3ccccc3c2=O)[C@H]1CCCO	4.4	-1.5	-19.9	-1.5	-0.4	-0.4	x
Cn1c(=O)c2c(nc(N/N=C/c3ccc(OC(=O)c4ccco4)cc3)n2Cc2ccccc2Cl)n(C)c1=O	-31.4	1.0	-2.2	-4.3	2.6	-0.1	x
ON1C(c2ccccc2C(F)(F)F)N(O)[C@H]2CCCC[C@H]21 (stereo partly specified)	-0.4	-18.4	-38.2	-8.9	0.5	-0.1	x
CC(=O)Nc1ccc(CN2CCC(CO)(CCOc3ccccc3)CC2)cc1	-5.2	-62.2	-6.1	-56.2*	1.1	-0.3	x
O=C(CNc1n[nH]c(=O)[nH]c1=O)N/N=C/c1cccnc1	-6.4	16.7	38.6*	1.8	0.3	-0.5	-11.7
O=C(CCC(=O)c1ccccc1)Nc1cccnc1	-0.4	44.1	x	-6.1	1.0	-0.3	x
COc1ccc(/C(O)=C2/C(=O)C(=O)N(c3ccccn3)C2c2cccc(Cl)c2)cc1 (stereo unspecified)	x	10.9	x	6.6	x	x	x
COc1ccc(OC)c(Nc2ccc(Nc3cc(OC)ccc3OC)nn2)c1	-0.8	0.4	30.8*	-1.0	0.4	-0.4	13.4
N#CC(c1nc2ccccc2nc1N1CCOCC1)S(=O)(=O)c1ccccc1 (stereo unspecified)	-10.3	x	2.1	x	-0.5	x	x
COc1cccc2sc(Nc3nnc(-c4cccs4)o3)nc12	2.9	300.6*	14.4	205.5	-0.7	0.3	x
